According to PubChem BioAssay (NCI):
About 83,000 compounds went through this panel and 20% of them were active in at least one assay; those are over-represented in the sample as a whole.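 Results are percent growth after 48 hours of single-concentration exposure. 100 means growth as in untreated cells, lower positive values show inhibition; negative values down to -100 show cell death.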 The source made the active and inactive calls. The calls were made as follows: active = growth percent below 10; inactive = the rest.

Columns and labels:
Experiment in all cases: NCI-60 one-dose screen, 48 h (100 = growth as untreated, 0 = no growth, -100 = all killed)
Settings in all cases: 10 µM unless noted
SK-MEL-2 melanoma = system: SK-MEL-2 melanoma
EKVX NSCLC = system: EKVX NSCLC
SN12C renal = system: SN12C renal
UO-31 renal = system: UO-31 renal
TK-10 renal = system: TK-10 renal
ACHN renal = system: ACHN renal
CAKI-1 renal = system: CAKI-1 renal
A498 renal = system: A498 renal
CCRF-CEM leukemia = system: CCRF-CEM leukemia
MOLT-4 leukemia = system: MOLT-4 leukemia

Measured: growth

CCOC(=O)NC(C)C
inactive: SK-MEL-2 melanoma 114% | EKVX NSCLC 105% | SN12C renal 100% | UO-31 renal 81.5% | TK-10 renal 115% | ACHN renal 100% | CAKI-1 renal 98.2% | A498 renal 117% | CCRF-CEM leukemia 110% | MOLT-4 leukemia 82.9%

COc1ccc2c(c1)c(-c1nc(-c3c[nH]c4ccncc34)cs1)cn2C
active: SK-MEL-2 melanoma -45.2% | EKVX NSCLC -53.3% | SN12C renal -72% | UO-31 renal -88% | ACHN renal -96.7% | CAKI-1 renal -86.3% | CCRF-CEM leukemia -45.2% | MOLT-4 leukemia -42.8%
inactive: TK-10 renal 43.4% | A498 renal 65.7%

CCOc1ccccc1Cn1ccnc1CCc1c(Cl)c(O)cc(O)c1C(=O)OC
inactive: SK-MEL-2 melanoma 87.5% | EKVX NSCLC 101% | SN12C renal 96.9% | UO-31 renal 78.9% | TK-10 renal 90.4% | ACHN renal 98.3% | CAKI-1 renal 98.6% | A498 renal 114% | CCRF-CEM leukemia 93.6% | MOLT-4 leukemia 91.9%

O=C(O)c1cn(C2CC2)c2cc(N3CCN(Cc4ccc5ccccc5c4O)CC3)c(F)cc2c1=O
active: A498 renal -7.61%
inactive: SK-MEL-2 melanoma 76.3% | EKVX NSCLC 66.7% | SN12C renal 32.5% | UO-31 renal 42.2% | TK-10 renal 67.7% | ACHN renal 59% | CAKI-1 renal 15.2% | CCRF-CEM leukemia 68.2% | MOLT-4 leukemia 39%

COc1ccc(F)cc1/C=C/C(=O)/C=C(/C=C/c1cc(F)ccc1OC)OB(F)F
inactive: SK-MEL-2 melanoma 84.1% | EKVX NSCLC 71.3% | TK-10 renal 32.9% | CAKI-1 renal 28.7% | A498 renal 108%
active: SN12C renal 8.78% | UO-31 renal -9.88% | ACHN renal 2.25% | CCRF-CEM leukemia -14.7% | MOLT-4 leukemia -16.5%

CC1=C([Se]CC(OC(=O)CC[Se]c2ccccc2)C(=O)NC(C)(C)C)C(=O)c2ccccc2C1=O (stereo not given)
active: SK-MEL-2 melanoma 9.93% | EKVX NSCLC -65.4% | SN12C renal -62.5% | UO-31 renal -12% | TK-10 renal -89.8% | ACHN renal -55.5% | CAKI-1 renal -34.3% | A498 renal -26.4% | CCRF-CEM leukemia -10.8% | MOLT-4 leukemia -31.6%

CC(C)=CCC[C@](C)(O)[C@H]1CC[C@]2(C)[C@@H]1CC[C@@H]1[C@@]3(C)C/C(=C/c4ccco4)C(=O)C(C)(C)[C@@H]3CC[C@]12C
inactive: SK-MEL-2 melanoma 109% | EKVX NSCLC 101% | SN12C renal 97% | UO-31 renal 88.7% | TK-10 renal 103% | ACHN renal 102% | CAKI-1 renal 90.7% | A498 renal 86.3% | CCRF-CEM leukemia 101% | MOLT-4 leukemia 104%

CCOC(=O)C#Cc1c(C(=O)OCC)nnn1Cc1ccc([N+](=O)[O-])cc1
inactive: SK-MEL-2 melanoma 109% | EKVX NSCLC 106% | SN12C renal 58.6% | A498 renal 107% | MOLT-4 leukemia 14.9%
active: UO-31 renal 4.18% | TK-10 renal -10.9% | ACHN renal -53.6% | CAKI-1 renal -52% | CCRF-CEM leukemia -21.3%

CCN1C(=S)N(c2ccccc2)C2NC(=S)N(/N=C/C=C/c3ccccc3OC)C21 (stereo not given)
active: A498 renal 1.17% | CCRF-CEM leukemia 9.27% | MOLT-4 leukemia 9.49%
inactive: SK-MEL-2 melanoma 32.8% | EKVX NSCLC 48.2% | SN12C renal 24.6% | UO-31 renal 44% | TK-10 renal 68.6% | ACHN renal 33.3% | CAKI-1 renal 27.7%

O=C(NNC(=O)c1ccc(NC(=O)c2ccccn2)cc1)Nc1ccc([N+](=O)[O-])cc1
inactive: SK-MEL-2 melanoma 106% | EKVX NSCLC 102% | SN12C renal 96.6% | UO-31 renal 75.8% | TK-10 renal 101% | ACHN renal 95.5% | CAKI-1 renal 91.6% | A498 renal 104% | CCRF-CEM leukemia 103% | MOLT-4 leukemia 103%

O=C(Nc1ccc(Oc2cccc(Cl)c2)c(Cl)c1)c1cccnc1
active: A498 renal -3.1%
inactive: SK-MEL-2 melanoma 44.1% | EKVX NSCLC 50.9% | SN12C renal 43.4% | UO-31 renal 44.1% | TK-10 renal 59.8% | ACHN renal 41.7% | CAKI-1 renal 30.6% | CCRF-CEM leukemia 17.5% | MOLT-4 leukemia 37.4%

O=C1C(Cl)=C(Nc2ccc(S(=O)(=O)N3CCOCC3)cc2)C(=O)c2ccccc21
active: CCRF-CEM leukemia 6.98% | MOLT-4 leukemia 5.92%
inactive: SK-MEL-2 melanoma 108% | EKVX NSCLC 53.5% | SN12C renal 78.4% | UO-31 renal 52.8% | TK-10 renal 105% | ACHN renal 59% | CAKI-1 renal 78.5% | A498 renal 68.8%

Cn1cc(-c2nonc2-c2cn(C)c3ccccc23)c2ccccc21
active: CCRF-CEM leukemia 9.67%
inactive: SK-MEL-2 melanoma 35.6% | EKVX NSCLC 40.4% | SN12C renal 43.6% | UO-31 renal 40.5% | TK-10 renal 62.5% | ACHN renal 44.4% | CAKI-1 renal 31.3% | A498 renal 12.3% | MOLT-4 leukemia 17.5%
